Results from ChEMBL document CHEMBL1961873, “Compounds: GSK PKIS; Assays: Nanosyn kinase panel” (2012).

Key:
[1] = target: T1, Inhibitor of nuclear factor kappa-B kinase subunit epsilon (Homo sapiens) (UniProt Q14164); details: at 1 µM;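 note: reported values are averaged percent inhibition figures against human IKKε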
T1 sequence (whole entry): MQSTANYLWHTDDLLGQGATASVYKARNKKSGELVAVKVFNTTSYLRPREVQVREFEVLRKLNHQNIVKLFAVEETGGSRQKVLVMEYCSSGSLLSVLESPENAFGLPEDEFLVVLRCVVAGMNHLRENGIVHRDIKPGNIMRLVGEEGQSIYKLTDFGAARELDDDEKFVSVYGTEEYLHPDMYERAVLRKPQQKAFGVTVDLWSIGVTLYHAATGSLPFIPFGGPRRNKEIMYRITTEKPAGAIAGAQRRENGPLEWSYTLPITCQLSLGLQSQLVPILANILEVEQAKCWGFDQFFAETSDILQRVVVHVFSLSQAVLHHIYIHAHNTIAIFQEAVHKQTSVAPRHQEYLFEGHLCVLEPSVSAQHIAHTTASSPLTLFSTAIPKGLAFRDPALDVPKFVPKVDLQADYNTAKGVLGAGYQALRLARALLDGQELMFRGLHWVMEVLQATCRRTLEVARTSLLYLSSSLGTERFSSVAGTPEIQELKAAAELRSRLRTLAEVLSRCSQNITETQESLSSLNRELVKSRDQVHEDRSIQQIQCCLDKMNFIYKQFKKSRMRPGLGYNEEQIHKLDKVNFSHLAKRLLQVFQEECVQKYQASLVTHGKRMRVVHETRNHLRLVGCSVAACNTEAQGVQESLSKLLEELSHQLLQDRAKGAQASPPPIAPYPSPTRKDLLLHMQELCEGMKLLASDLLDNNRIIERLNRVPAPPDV

[2] = target: T2, Serine/threonine-protein kinase Nek1 (Homo sapiens) (UniProt Q96PY6); details: at 0.1 µM
T2 sequence (whole entry): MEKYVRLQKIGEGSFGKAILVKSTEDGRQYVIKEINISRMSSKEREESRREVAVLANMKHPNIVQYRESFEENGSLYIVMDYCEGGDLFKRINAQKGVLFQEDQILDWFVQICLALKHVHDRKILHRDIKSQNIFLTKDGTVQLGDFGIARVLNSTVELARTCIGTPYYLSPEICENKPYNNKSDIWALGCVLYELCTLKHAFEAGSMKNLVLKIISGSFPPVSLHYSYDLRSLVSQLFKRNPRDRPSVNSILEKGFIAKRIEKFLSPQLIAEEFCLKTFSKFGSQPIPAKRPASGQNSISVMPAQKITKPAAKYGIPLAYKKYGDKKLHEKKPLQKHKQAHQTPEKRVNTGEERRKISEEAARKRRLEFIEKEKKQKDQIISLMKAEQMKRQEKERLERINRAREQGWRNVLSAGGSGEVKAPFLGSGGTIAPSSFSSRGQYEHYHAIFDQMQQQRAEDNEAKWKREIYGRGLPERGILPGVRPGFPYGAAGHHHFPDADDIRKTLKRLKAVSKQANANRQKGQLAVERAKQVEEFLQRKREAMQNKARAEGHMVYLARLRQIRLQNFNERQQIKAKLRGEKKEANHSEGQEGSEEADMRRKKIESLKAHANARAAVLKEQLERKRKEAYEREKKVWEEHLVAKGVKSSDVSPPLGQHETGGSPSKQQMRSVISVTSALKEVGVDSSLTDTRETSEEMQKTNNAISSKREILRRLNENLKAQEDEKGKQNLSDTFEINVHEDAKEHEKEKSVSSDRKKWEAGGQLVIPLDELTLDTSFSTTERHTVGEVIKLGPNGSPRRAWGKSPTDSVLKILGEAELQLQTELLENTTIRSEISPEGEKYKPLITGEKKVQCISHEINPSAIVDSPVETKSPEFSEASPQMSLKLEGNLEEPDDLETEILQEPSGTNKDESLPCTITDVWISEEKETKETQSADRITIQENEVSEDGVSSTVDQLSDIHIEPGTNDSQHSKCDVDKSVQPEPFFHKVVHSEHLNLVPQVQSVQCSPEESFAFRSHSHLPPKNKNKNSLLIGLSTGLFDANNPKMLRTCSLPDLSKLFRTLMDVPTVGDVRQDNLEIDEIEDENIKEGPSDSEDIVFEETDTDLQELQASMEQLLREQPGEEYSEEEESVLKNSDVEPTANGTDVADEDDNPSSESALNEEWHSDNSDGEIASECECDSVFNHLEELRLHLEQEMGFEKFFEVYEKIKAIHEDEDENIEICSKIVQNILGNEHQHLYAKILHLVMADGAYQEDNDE

[3] = target: T2, Serine/threonine-protein kinase Nek1 (Homo sapiens); details: at 1 µM
[4] = target: T3, Serine/threonine-protein kinase Nek2 (Homo sapiens) (UniProt P51955); details: at 0.1 µM
T3 sequence (whole entry): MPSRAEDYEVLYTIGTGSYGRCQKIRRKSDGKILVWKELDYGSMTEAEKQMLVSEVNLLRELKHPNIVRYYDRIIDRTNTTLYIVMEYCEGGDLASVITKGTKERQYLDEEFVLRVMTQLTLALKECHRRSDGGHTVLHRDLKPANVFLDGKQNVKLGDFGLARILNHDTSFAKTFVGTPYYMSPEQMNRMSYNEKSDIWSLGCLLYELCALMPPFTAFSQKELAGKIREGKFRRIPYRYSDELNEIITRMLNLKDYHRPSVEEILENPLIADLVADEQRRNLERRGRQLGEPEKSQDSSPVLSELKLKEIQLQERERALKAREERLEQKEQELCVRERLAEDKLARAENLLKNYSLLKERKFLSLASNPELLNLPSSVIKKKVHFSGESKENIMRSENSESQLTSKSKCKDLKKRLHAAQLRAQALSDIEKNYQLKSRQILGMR

[5] = target: T3, Serine/threonine-protein kinase Nek2 (Homo sapiens); details: at 1 µM
[6] = target: Serine/threonine-protein kinase Nek6 (Homo sapiens) (UniProt Q9HC98); details: at 0.1 µM
[7] = target: Serine/threonine-protein kinase Nek6 (Homo sapiens) (UniProt Q9HC98); details: at 1 µM
[8] = target: Serine/threonine-protein kinase Nek7 (Homo sapiens) (UniProt Q8TDX7); details: at 0.1 µM
[9] = target: Serine/threonine-protein kinase Nek7 (Homo sapiens) (UniProt Q8TDX7); details: at 1 µM
[10] = target: T4, Serine/threonine-protein kinase Nek9 (Homo sapiens) (UniProt Q8TD19); details: at 0.1 µM;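 note: reported value is the mean percent inhibition of NEK9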
T4 sequence (whole entry): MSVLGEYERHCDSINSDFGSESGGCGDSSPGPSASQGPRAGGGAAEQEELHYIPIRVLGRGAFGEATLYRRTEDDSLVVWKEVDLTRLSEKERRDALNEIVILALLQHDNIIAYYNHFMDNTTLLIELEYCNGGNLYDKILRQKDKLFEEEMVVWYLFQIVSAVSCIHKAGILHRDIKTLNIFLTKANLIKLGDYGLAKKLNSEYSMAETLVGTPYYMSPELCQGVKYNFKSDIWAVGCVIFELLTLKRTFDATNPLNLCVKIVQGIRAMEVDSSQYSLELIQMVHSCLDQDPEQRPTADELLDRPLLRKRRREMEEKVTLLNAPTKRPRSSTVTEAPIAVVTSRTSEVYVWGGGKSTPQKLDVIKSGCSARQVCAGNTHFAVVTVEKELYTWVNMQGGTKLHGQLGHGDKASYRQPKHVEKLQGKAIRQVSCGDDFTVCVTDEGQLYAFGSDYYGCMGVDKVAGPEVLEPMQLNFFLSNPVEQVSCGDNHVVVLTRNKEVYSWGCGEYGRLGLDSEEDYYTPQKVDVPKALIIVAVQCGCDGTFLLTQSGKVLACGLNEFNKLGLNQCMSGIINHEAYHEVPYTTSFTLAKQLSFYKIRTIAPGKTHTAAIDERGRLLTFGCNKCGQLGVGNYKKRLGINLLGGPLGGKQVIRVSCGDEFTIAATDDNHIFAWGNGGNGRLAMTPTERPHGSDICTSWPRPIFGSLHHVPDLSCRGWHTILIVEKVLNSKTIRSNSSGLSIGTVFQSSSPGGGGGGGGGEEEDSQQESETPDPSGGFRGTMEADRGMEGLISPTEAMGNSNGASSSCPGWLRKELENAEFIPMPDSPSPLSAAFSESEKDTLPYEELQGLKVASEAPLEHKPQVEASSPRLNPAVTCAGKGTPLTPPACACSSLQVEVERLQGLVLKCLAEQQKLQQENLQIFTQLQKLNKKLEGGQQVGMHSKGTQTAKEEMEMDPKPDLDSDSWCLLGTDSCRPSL

Serine/threonine-protein kinase Nek6 (Homo sapiens), sequence (Q9HC98 whole entry): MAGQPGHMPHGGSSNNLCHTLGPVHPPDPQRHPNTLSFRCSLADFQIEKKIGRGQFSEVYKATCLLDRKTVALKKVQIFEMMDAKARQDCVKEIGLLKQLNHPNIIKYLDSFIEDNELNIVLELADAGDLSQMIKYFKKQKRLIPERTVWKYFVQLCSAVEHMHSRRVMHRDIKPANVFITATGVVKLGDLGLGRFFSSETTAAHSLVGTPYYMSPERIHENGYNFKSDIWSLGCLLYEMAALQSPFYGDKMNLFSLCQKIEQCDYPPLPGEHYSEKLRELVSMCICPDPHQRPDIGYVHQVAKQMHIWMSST
Serine/threonine-protein kinase Nek7 (Homo sapiens), sequence (Q8TDX7 whole entry, looked up): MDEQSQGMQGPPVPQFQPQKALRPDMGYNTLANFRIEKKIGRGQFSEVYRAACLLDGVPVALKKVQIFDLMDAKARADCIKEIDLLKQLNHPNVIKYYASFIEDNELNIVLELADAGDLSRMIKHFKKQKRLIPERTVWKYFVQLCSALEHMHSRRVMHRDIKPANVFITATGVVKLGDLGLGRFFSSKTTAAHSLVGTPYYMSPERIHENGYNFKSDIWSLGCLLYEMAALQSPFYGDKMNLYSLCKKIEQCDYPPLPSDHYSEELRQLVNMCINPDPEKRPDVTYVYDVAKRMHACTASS

Structure (SMILES) | inhibition [1] [%] | inhibition [2] [%] | inhibition [3] [%] | inhibition [4] [%] | inhibition [5] [%] | inhibition [6] [%] | inhibition [7] [%] | inhibition [8] [%] | inhibition [9] [%] | inhibition [10] [%]
CN(C)CCCNc1nccc(-c2c(-c3ccc(F)cc3)nn3cc(C(F)(F)F)ccc23)n1 | 1.28 | 2.23 | 4.09 | 1.87 | 1.49 | 1.82 | -1.46 | 2.85 | 1.37 | 5.9
CCC(=O)Nc1ccc(C)c(-c2ccc(C(=O)NCC3CC3)cc2)c1 | 4.21 | 2.34 | 2.64 | 4.55 | 0.77 | 2.45 | 0.12 | 3.13 | 8.32 | 8.46
O=C(Nc1n[nH]c2nc(-c3ccco3)ccc12)C1CC1 | -0.75 | 1.33 | 1.36 | -0.12 | 1.78 | 1.86 | -0.99 | 2.23 | 2.61 | 6.28
CS(=O)(=O)CCNCc1ccc(-c2ccc3ncnc(Nc4ccc(OCc5ccccc5)c(Br)c4)c3c2)o1 | 4.71 | 1.95 | 1.93 | 5.02 | 3.81 | 4.55 | 3.89 | 3.08 | 5.42 | 6.05
CS(=O)(=O)CCNCc1cc(-c2cc3c(Nc4ccc(OCc5cccc(F)c5)c(Cl)c4)ncnc3s2)cs1 | 4.64 | 3.08 | 5.81 | 6.26 | 6.31 | 1.2 | 3.03 | 4.02 | 8.5 | 9.93
CN(C)c1ccc2c(c1)/C(=C/Nc1ccc(S(N)(=O)=O)cc1)C(=O)N2 | 23.1 | 1.42 | 2.38 | 2.78 | 3.05 | 0.8 | 2.13 | 5.09 | 3.01 | -1.19
CCc1ccc(Oc2nccc(-c3c(-c4ccc(F)cc4)ncn3C3CCNCC3)n2)cc1 | 6.86 | 2.27 | 1.69 | 4.75 | 2.36 | 2.41 | 0.8 | 2.65 | 5.98 | -0.95
COc1cc(N2CCN(C(C)C)CC2)ccc1Nc1nc(Nc2ccc(F)cc2C(=O)NC[C@@H](O)CO)c2cc[nH]c2n1 | 10.3 | 2.75 | 4.63 | 5.32 | 5.19 | 1.82 | 3.84 | 5.49 | 3.45 | 2.99
CNC(=O)c1cncc(/C=C/c2c(C)cccc2C)c1 | 0.54 | -0.56 | 2.88 | 0.66 | -0.77 | 1.65 | 0.01 | -1.37 | 0.6 | -0.53
COc1cccc(/C=N/Nc2ncnc3c2cnn3-c2cccc(OC)c2)c1 | 6.73 | 1.81 | 3.93 | 5.68 | 3.79 | 1.07 | 2.21 | 3.9 | 8.57 | 7.75
Fc1ccc(-c2c(-c3ccncc3)nc3n2CCS3)cc1 | 5.11 | 2.32 | 3.2 | 2.33 | 2.6 | -0.57 | 0.48 | 3.63 | 2.47 | 5.56
NS(=O)(=O)c1ccc(N/N=C2\C(=O)Nc3ccc(-c4cnco4)cc32)cc1 | 26.5 | 0.9 | -0.1 | 2.64 | 1.79 | 1.55 | 1.55 | 2.6 | 8.73 | 2.34
C#Cc1cccc(Nc2ncnc3ccc(OCCCCNCCS(C)(=O)=O)cc23)c1 | 9.33 | 3.06 | 8.52 | 5.28 | 6.09 | 3.67 | 3.84 | 4.76 | 3.44 | 8.12
Cc1ccc(NC(=O)c2ccoc2)cc1-c1ccc(C(=O)NCC2CC2)cc1 | 2.47 | 1.2 | 0.36 | 3.49 | 3.48 | 2.49 | 0.14 | 0.66 | 1.16 | 5.95
NCc1ccc(-n2c(-c3nonc3N)nc3cnccc32)cc1 | 11.4 | 3.18 | 3.48 | 6.17 | 7.8 | 3.51 | 3.42 | 7.27 | 7.6 | 2.32
O=C1Nc2ccccc2/C1=C/Nc1ccc(-n2cncn2)cc1 | 16.4 | 2.46 | 5.21 | 4.4 | 4.16 | 4.59 | 7.54 | 5.44 | 4.4 | 5.79
COc1cccc(-n2cnc3c(N/N=C/c4ccncc4)ncnc32)c1 | 4.51 | 0 | 9.07 | -1.74 | -1.3 | 2.37 | 2.69 | -0.81 | -2.76 | 0.98
